Experimental findings from the supplement of paper PMC6555819 are described below.

For the experiment, the system named is PXR homodimer (NR concentration 270 nM). As to the kind of experiment: PBM binding z-score (relative to random genomic background probes); higher = stronger binding; sequences stand for … in GC…GCGATTGACAGCGTAGAATGAAGG
Summed up: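 Custom Agilent 4×180K protein-binding microarrays carried double-stranded probes. Their 34-nt variable regions held direct-repeat seeds, single-nucleotide variants, half-site ablations and random human genomic background sequences. Arrays were incubated 1 h with ligand-free nuclear receptor dimers in PBS pH 7.4, 2% milk, 0.02% Triton X-100, 1 mM DTT, 0.2 mg/mL BSA and 0.4 mg/ml salmon testes DNA. Antibodies against each partner (one per run) detected binding, and scanned fluorescence was regression-normalized. Binding z-scores use random background probes as reference.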
With TCTGCTAGGTCAACGATGGACAGCTAATCTGCTA, the PBM binding z-score is -0.751.
With TCATATAGGTAAAGGTTAAAGTCGAACGATATGA the figure was 0.481.
With ACTAGTAGGCCAAGTTTGGGTCACTCAAACAAAG the figure was -0.0858; with TCTTGTAGAACAGCAGGTTAAGAAAGCTGGCCAA, -0.772; with CCTATTAGTTGACCATAAGGGCTACCGAAGCTCG, 0.632.
The result for GCAGACAGGTGAAACGCGGGTAACTCAGGGTGGC reads -0.747; that for CCTAGTTGGTCAGGAGGTCAAACACCGGATATGA, 2.21.
TCGAGTAGGTTACAAATGGGGCATTCAGCTTTCT: the PBM binding z-score was -0.499.
As for GCTGCTAGGTCAGGTAGGTCAGCTAACGGGTACG, the PBM binding z-score was -0.0271.
The result for CCTAGTTGGTGAAGGTCACACACGCTATAGGTAC reads 1.34.
CTACCAAGGTGAACAAGGCCGTTGATTACTATTC gave a PBM binding z-score of 0.451.
The result for TATACAGGGTCAAAGGCCAGAGTCCGAATGTCGA reads 0.713; that for CGTCCAAGGTCAAAGGTCAGTGTAGAGATGACGG, 1.91; that for GTACGAAGGTGAATAGGTCGTTGATGAGTAGGCG, -0.215.
The result for CCTTACGGGTCAAGGTTATAGTACGGGTGGTACG reads 0.673; that for ACAATGAGGTTATTAAGATCAGGGAATTGCGGTC, 1.15; that for TCGAGTAGGTTACCAATGGGGCACTCAGCTTTCT, -0.848.
In the case of CCTACTGGGCCATTCAGAGGTCCTTGATCATATG, the PBM binding z-score was -0.408.
